# Test results as given in PubChem BioAssay.
# Values without a mark were called inactive.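 The calls were made as follows, unless noted: active = viability at or below 10% of carrier control in both of two separate runs; inconclusive = viability at or below 10% in only one of the two runs; inactive = the rest.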
# Target: Receptor tyrosine-protein kinase erbB-2 (Homo sapiens) (UniProt P04626)
# Assay: reducers of endogenous Her2 protein level, primary screen, SKBR3 breast tumor cells, AlphaScreen, ATP viability (AID 461;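 active = Her2 level under about 52% in both replicate screens, with viability over 70% of control, limit read from the data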;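 also: lower value means less Her2 protein in the cells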)
# Details: 18-24 h, at 10 µM, hits give low values
# Chain of Receptor tyrosine-protein kinase erbB-2 (Homo sapiens) (P04626 whole entry, looked up): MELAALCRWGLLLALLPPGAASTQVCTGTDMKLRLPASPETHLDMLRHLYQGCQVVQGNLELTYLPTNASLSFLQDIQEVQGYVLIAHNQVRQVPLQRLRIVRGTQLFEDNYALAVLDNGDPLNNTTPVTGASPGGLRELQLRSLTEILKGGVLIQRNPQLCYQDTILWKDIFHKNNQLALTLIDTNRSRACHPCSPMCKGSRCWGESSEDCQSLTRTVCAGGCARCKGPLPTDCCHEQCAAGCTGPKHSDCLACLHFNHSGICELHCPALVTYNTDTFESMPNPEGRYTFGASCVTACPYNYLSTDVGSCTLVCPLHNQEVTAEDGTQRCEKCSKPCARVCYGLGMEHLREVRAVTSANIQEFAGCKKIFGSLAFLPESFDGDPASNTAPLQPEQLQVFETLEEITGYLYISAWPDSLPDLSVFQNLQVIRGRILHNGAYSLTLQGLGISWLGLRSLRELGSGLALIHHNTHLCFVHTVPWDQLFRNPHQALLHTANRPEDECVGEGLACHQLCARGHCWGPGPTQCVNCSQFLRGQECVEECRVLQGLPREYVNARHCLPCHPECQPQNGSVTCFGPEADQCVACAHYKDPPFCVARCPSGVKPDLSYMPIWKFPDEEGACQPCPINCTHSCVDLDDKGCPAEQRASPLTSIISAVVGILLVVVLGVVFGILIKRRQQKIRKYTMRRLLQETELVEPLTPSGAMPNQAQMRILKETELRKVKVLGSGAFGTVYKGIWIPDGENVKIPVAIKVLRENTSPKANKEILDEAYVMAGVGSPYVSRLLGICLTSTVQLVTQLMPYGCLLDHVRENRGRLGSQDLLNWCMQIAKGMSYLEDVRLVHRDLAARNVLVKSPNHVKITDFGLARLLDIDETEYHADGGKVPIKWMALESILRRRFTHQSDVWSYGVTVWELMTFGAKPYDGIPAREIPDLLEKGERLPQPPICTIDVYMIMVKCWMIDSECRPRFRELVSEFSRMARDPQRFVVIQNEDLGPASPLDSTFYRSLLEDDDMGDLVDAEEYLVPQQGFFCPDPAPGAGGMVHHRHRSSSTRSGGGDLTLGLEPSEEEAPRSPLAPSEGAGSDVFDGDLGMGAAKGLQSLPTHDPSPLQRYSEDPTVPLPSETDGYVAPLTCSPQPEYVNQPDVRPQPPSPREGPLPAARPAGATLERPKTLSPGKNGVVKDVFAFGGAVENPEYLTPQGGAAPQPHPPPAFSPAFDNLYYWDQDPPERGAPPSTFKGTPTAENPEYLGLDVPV
row,Structure (SMILES),Her2 level
1,Cc1ccccc1Cn1ccc(NC(=O)c2onc(C)c2Cl)n1,106%
2,CN(CCCNC(=O)c1cn(C)c2ccc(S(=O)(=O)N(C)C)cc2c1=O)c1ccccc1,90%
3,NC(=O)CN1C(=O)C(O)(CC(=O)c2ccccc2O)c2ccccc21 (centres undefined),95.5%
4,CC(C)CCN(C)C1CCN(S(=O)(=O)c2ccc(F)cc2)CC1,104%
5,COc1ccc(C(C)N2CC34C=CC(O3)C(C(=O)OCC(C)C)C4C2=O)cc1 (centres undefined),89.5%
6,COc1ccc(Cl)cc1S(=O)(=O)N1CCN(c2ccc(F)cc2)CC1,82%
7,Cc1sc2nc(SCC(=O)NCCO)n(C)c(=O)c2c1C,108%
8,CC(=O)NCCc1nc2ccccc2[nH]1,104%
9,CCN1C(=O)c2cccc3c(NC(=O)c4ccc(S(=O)(=O)N(C)C)cc4)ccc1c23,95.5%
10,Cc1nc2ccccc2c2oc(C(=O)N3CCN(C(=O)c4ccco4)CC3)cc12,95.5%
11,c1ccc(Cn2nnc3c(N4CCCCCC4)ncnc32)cc1,88%
12,COC(=O)c1cn(C(=O)c2ccc(Br)o2)c2ccccc12,102%
13,CS(=O)(=O)Nc1ccccc1C(=O)O,80.5%
14,Cn1cccc1Cc1nnc(SCC(=O)NCC2CCCO2)n1-c1ccc(F)cc1 (centres undefined),90%
15,Cc1ccc(Cn2c(=O)c3ccccc3n3c(CCC(=O)O)nnc23)cc1,100%
16,COc1ccc(OCCSc2nc3ccccc3n2CC(=O)O)cc1,108%
17,CCCCSc1nc2c(cnn2-c2ccc(F)cc2)c(=O)[nH]1,92%
18,CCOc1ccc(NC(=O)C(C)Sc2nnc(C)n2C)cc1 (centres undefined),126%
19,CCOc1ccc2[nH]c(C)cc(=O)c2c1,100%
20,Cc1nc2ccccc2c2oc(C(=O)N3CCC(N4CCCCC4)CC3)cc12,104%
21,O=C(O)c1ccc2c(c1)C(=O)N(c1ccc(Cl)cn1)C2=O,111%
22,COc1cccc(-c2nc(CS(=O)(=O)CC(=O)NCc3ccc(Cl)cc3)c(C)o2)c1,71%
23,COc1ccc(C(NC(=O)c2ccco2)c2ccc(OC)c(OC)c2)cc1 (centres undefined),84%
24,CCOC(=O)N1CCC(NC(=O)CN2C(=O)CCSc3ccccc32)CC1,97.5%

# System: not listed separately
# Assay: SK-BR-3 cell growth inhibitors, pilot screen, 24 h, human (AID 572);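 also: compound exposure lasted between 18 and 24 h rather than exactly 24 h; 100% = carrier-treated control wells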
# Details: SK-BR-3 viability, CellTiter-Glo luminescence, at 10 µM, hits give low values
row,Structure (SMILES),viability
1,CCCCN=CC1=C(O)C(C(=O)OC)C(C)(C)CC1=O (centres undefined),79%
2,Cc1ccc(C)c(C(=O)CC2(O)C(=O)N(C)c3ccccc32)c1 (centres undefined),112%
3,CC(=O)C1=C(C)Nc2ncnn2C1c1cccc(OCc2ccccc2)c1 (centres undefined),102%
4,Cc1ccc(C(=O)CC2(O)C(=O)N(C)c3ccc(Br)cc32)c(C)c1 (centres undefined),85%
5,Fc1cccc(Nc2ncnc3c2cnn3-c2ccccc2)c1,83.5%
6,COc1ccc(NC(=O)NCCN2C(=O)C3C4C=CC(C4)C3C2=O)cc1 (centres undefined),96%
7,Cc1ccc(C)c(NC(=O)CSc2nnc(-c3ccccc3)o2)c1,89.5%
8,O=C(NCCCN1CCOCC1)c1cc(-c2ccc(O)cc2)on1,100%
9,CCOC(=O)c1ccc(NC(=O)Cn2cc3c(n2)CCC(C)C3)cc1 (centres undefined),91.5%
10,N#C/C(C(=O)N1CCOCC1)=C1/SC=C(c2ccccc2)N1c1ccccc1,102%
11,COc1ccc(C(=O)c2coc3ccc(O)c(CN4CCCCC4)c23)cc1,79.5%
12,CCn1c(C(=O)N2CCC(C(=O)N3CCN(c4ccccn4)CC3)CC2)cc2sccc21,95%
13,CCOC(=O)N1CCN(Cc2nc3c(c(=O)n(C)c(=O)n3C)n2Cc2ccccc2)CC1,104%
14,CN1CCN(C(=O)c2ccc(CS(=O)(=O)c3c(Cl)cccc3Cl)o2)CC1,98.5%
15,CN(C)CCCN1C(=O)c2oc3ccc(Cl)cc3c(=O)c2C1c1cccnc1 (centres undefined),100%
16,O=C(CSc1nnc2ccccn12)c1ccccc1,99%
17,Cc1ccccc1Cn1ccc(NC(=O)c2onc(C)c2Cl)n1,107%
18,CN(CCCNC(=O)c1cn(C)c2ccc(S(=O)(=O)N(C)C)cc2c1=O)c1ccccc1,85.5%
19,NC(=O)CN1C(=O)C(O)(CC(=O)c2ccccc2O)c2ccccc21 (centres undefined),92.5%
20,CC(C)CCN(C)C1CCN(S(=O)(=O)c2ccc(F)cc2)CC1,87%

row,Structure (SMILES),viability
1,COc1ccc(C(C)N2CC34C=CC(O3)C(C(=O)OCC(C)C)C4C2=O)cc1 (centres undefined),103%
2,COc1ccc(Cl)cc1S(=O)(=O)N1CCN(c2ccc(F)cc2)CC1,80%
3,Cc1sc2nc(SCC(=O)NCCO)n(C)c(=O)c2c1C,91%
4,CC(=O)NCCc1nc2ccccc2[nH]1,94%
5,CCN1C(=O)c2cccc3c(NC(=O)c4ccc(S(=O)(=O)N(C)C)cc4)ccc1c23,86%
6,Cc1nc2ccccc2c2oc(C(=O)N3CCN(C(=O)c4ccco4)CC3)cc12,79%
7,c1ccc(Cn2nnc3c(N4CCCCCC4)ncnc32)cc1,94%
8,COC(=O)c1cn(C(=O)c2ccc(Br)o2)c2ccccc12,89%
9,CS(=O)(=O)Nc1ccccc1C(=O)O,102%
10,Cn1cccc1Cc1nnc(SCC(=O)NCC2CCCO2)n1-c1ccc(F)cc1 (centres undefined),97.5%
11,Cc1ccc(Cn2c(=O)c3ccccc3n3c(CCC(=O)O)nnc23)cc1,107%
12,COc1ccc(OCCSc2nc3ccccc3n2CC(=O)O)cc1,92.5%
13,CCCCSc1nc2c(cnn2-c2ccc(F)cc2)c(=O)[nH]1,93.5%
14,CCOc1ccc(NC(=O)C(C)Sc2nnc(C)n2C)cc1 (centres undefined),92%
15,CCOc1ccc2[nH]c(C)cc(=O)c2c1,100%
16,Cc1nc2ccccc2c2oc(C(=O)N3CCC(N4CCCCC4)CC3)cc12,102%
17,O=C(O)c1ccc2c(c1)C(=O)N(c1ccc(Cl)cn1)C2=O,98%
18,COc1cccc(-c2nc(CS(=O)(=O)CC(=O)NCc3ccc(Cl)cc3)c(C)o2)c1,72.5%
19,COc1ccc(C(NC(=O)c2ccco2)c2ccc(OC)c(OC)c2)cc1 (centres undefined),93%
20,CCOC(=O)N1CCC(NC(=O)CN2C(=O)CCSc3ccccc32)CC1,96.5%
